Results from PubChem BioAssay (EPA / NIEHS).
Several values for one entry are separate records, joined by “and”; a condition that tells them apart may be missing. Identical values can stand only once. Some structures have more than one record in an assay (separate samples or runs), and their calls can disagree. Activity calls are given as the source filed them. How the source made its calls: active means hit-call score of the fitted dose curve at least 0.9, where 1 is the maximum; inactive means score below 0.9.

Legend:
[1] = read-out: growth arrest and DNA damage 45 (GADD45A), GADD45A (gene 1647); assay: LTEA_HepaRG_GADD45A: Life Technologies and Expression Analysis (LTEA) Assay for growth arrest and DNA damage 45 (GADD45A) using HepaRG (AID 2283458); conditions: mRNA level, 48 h; actives raise or lower the signal
Summary of the method: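 GADD45A expression was measured by TaqMan qRT-PCR against three housekeeping genes (ACTB, GAPDH, POLR2A) after 48 h treatment of HepaRG cells. Eight-point half-log series up to 100 uM in 0.5% DMSO, run in duplicate.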

[2] = read-out: Forkhead box O3 (FOXO3), FOXO3 (gene 2309); assay: LTEA_HepaRG_FOXO3: Life Technologies and Expression Analysis (LTEA) Assay for Forkhead box O3 (FOXO3) using HepaRG (AID 2283459); conditions: mRNA level, 48 h; actives raise or lower the signal
Summary of the method: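 FOXO3 transcript measured by qRT-PCR (normalized to ACTB, GAPDH, POLR2A) after 48 h exposure of HepaRG cells in serum-free induction medium. Duplicates, eight half-log concentrations up to 100 uM, 0.5% DMSO; gain or loss fitted against DMSO.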

[3] = read-out: ABC Transporter (ABCB1), ABCB1 (gene 5243); assay: LTEA_HepaRG_ABCB1: Life Technologies and Expression Analysis (LTEA) Assay for ABC Transporter (ABCB1) using HepaRG (AID 2283460); conditions: mRNA level, 48 h; actives raise or lower the signal
Summary of the method: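 ABCB1 transcript level measured by TaqMan qRT-PCR against three housekeeping genes after 48 h chemical exposure of differentiated HepaRG cells. Top concentration 100 uM, half-log steps, eight points, 0.5% DMSO vehicle; bidirectional fit relative to DMSO.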

[4] = read-out: growth arrest and DNA damage 45 (GADD45B), GADD45B (gene 4616); assay: LTEA_HepaRG_GADD45B: Life Technologies and Expression Analysis (LTEA) Assay for growth arrest and DNA damage 45 (GADD45B) using HepaRG (AID 2283461); conditions: mRNA level, 48 h; actives raise or lower the signal
Summary of the method: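 Human HepaRG monolayers receive chemicals for 48 h at eight half-log concentrations, highest 100 uM, in 0.5% DMSO. Expression is measured by TaqMan qRT-PCR and normalized to ACTB, GAPDH and POLR2A.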

[5] = read-out: ABC Transporter (ABCC3), ABCC3 (gene 8714); assay: LTEA_HepaRG_ABCC3: Life Technologies and Expression Analysis (LTEA) Assay for ABC Transporter (ABCC3) using HepaRG (AID 2283462); conditions: mRNA level, 48 h; actives raise or lower the signal
Summary of the method: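 Transcriptional change of ABCC3 in HepaRG after 48 h treatment, determined by qRT-PCR normalized to endogenous controls. Concentrations spanned eight half-log steps to 100 uM in 0.5% DMSO.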

[6] = read-out: ABC Transporter (ABCB11), ABCB11 (gene 8647); assay: LTEA_HepaRG_ABCB11: Life Technologies and Expression Analysis (LTEA) Assay for ABC Transporter (ABCB11) using HepaRG (AID 2283463); conditions: mRNA level, 48 h; actives raise or lower the signal
Summary of the method: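 ABCB11 transcript levels quantified by TaqMan qRT-PCR against three housekeeping genes after 48 h chemical exposure of HepaRG cultures. Concentrations up to 100 uM in half-log steps, 0.5% DMSO vehicle; both induction and suppression scored.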

[7] = read-out: Broad substrate specificity ATP-binding cassette transporter ABCG2 (Homo sapiens) (UniProt Q9UNQ0); assay: LTEA_HepaRG_ABCG2: Life Technologies and Expression Analysis (LTEA) Assay for ABC Transporter (ABCG2) using HepaRG (AID 2283465); conditions: mRNA level, 48 h; actives raise or lower the signal
Summary of the method: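 ABCG2 transcript was quantified by TaqMan qRT-PCR against three housekeeping genes in HepaRG cells. Cells were treated in duplicate for 48 h across an 8-point half-log series up to 100 uM, with 0.5% DMSO vehicle. Gain or loss versus DMSO was fit.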

[8] = read-out: ATP-citrate lyase (ACLY), ACLY (gene 47); assay: LTEA_HepaRG_ACLY: Life Technologies and Expression Analysis (LTEA) Assay for ATP-citrate lyase (ACLY) using HepaRG (AID 2283466); conditions: mRNA level, 48 h; actives raise or lower the signal
Summary of the method: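 ACLY mRNA quantified by qRT-PCR on Fluidigm arrays against three housekeeping genes, after 48 h chemical treatment of HepaRG cells (top concentration 100 uM, half-log steps, 0.5% DMSO vehicle). Up- or down-regulation fitted relative to DMSO.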

[9] = read-out: Peroxisomal acyl-coenzyme A oxidase 1 (ACOX1) gene, ACOX1 (gene 51); assay: LTEA_HepaRG_ACOX1: Life Technologies and Expression Analysis (LTEA) Assay for Peroxisomal acyl-coenzyme A oxidase 1 (ACOX1) gene using HepaRG (AID 2283467); conditions: mRNA level, 48 h; actives raise or lower the signal
Summary of the method: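 ACOX1 transcript levels were quantified by TaqMan qRT-PCR against three housekeeping genes after 48 h chemical exposure of differentiated human HepaRG cells. Exposure used eight half-log steps topping at 100 uM, 0.5% DMSO vehicle, in duplicate. Bidirectional curve fits were made relative to DMSO.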

[10] = read-out: Alkaline Phosphatase, Placental (ALPP) gene, ALPP (gene 250); assay: LTEA_HepaRG_ALPP: Life Technologies and Expression Analysis (LTEA) Assay for Alkaline Phosphatase, Placental (ALPP) gene using HepaRG (AID 2283468); conditions: mRNA level, 48 h; actives raise or lower the signal;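 on AC50: differentiated human HepaRG liver cells in serum-free induction medium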
Summary of the method: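 Using human liver HepaRG cells, chemicals are tested in duplicate over 48 h at half-log concentrations topping at 100 uM; phenobarbital 1 mM serves as induction control. ALPP mRNA change by qRT-PCR, bidirectional fit against vehicle.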

[11] = read-out: Bcl-2 (BAD) gene, BAD (gene 572); assay: LTEA_HepaRG_BAD: Life Technologies and Expression Analysis (LTEA) Assay for Bcl-2 (BAD) gene using HepaRG (AID 2283469); conditions: mRNA level, 48 h; actives raise or lower the signal
Summary of the method: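 Read-out: qRT-PCR of BAD mRNA, normalized to three housekeeping genes. Human HepaRG cultures got 48 h chemical exposure in 0.5% DMSO, duplicate eight-point half-log series topping at 100 uM. Gain or loss of signal fitted versus DMSO vehicle.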

[12] = read-out: Bcl-2 (BAX) gene, BAX (gene 581); assay: LTEA_HepaRG_BAX: Life Technologies and Expression Analysis (LTEA) Assay for Bcl-2 (BAX) gene using HepaRG (AID 2283470); conditions: mRNA level, 48 h; actives raise or lower the signal
Summary of the method: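 Gene expression measured by Fluidigm qRT-PCR with three housekeeping genes for normalisation. HepaRG cells, plated 48 h beforehand, treated 48 h at up to 100 uM (8-point, half-log) in 0.5% DMSO. Bidirectional fitting versus DMSO.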

[13] = read-out: adenosine kinase (ADK) gene, ADK (gene 132); assay: LTEA_HepaRG_ADK: Life Technologies and Expression Analysis (LTEA) Assay for adenosine kinase (ADK) gene using HepaRG (AID 2283471); conditions: mRNA level, 48 h; actives raise or lower the signal
Summary of the method: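 ADK expression quantified by qRT-PCR, normalised to three housekeeping genes, after 48 h exposure of HepaRG cells to eight concentrations (top 100 uM, half-log steps, duplicate, 0.5% DMSO). Up- or down-regulation fitted relative to vehicle.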

[14] = read-out: Alpha-fetoprotein (AFP) gene, AFP (gene 174); assay: LTEA_HepaRG_AFP: Life Technologies and Expression Analysis (LTEA) Assay for Alpha-fetoprotein (AFP) gene using HepaRG (AID 2283472); conditions: mRNA level, 48 h; actives raise or lower the signal
Summary of the method: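 AFP transcript measured by TaqMan qRT-PCR with three housekeeping genes for normalization, after 48 h chemical treatment of HepaRG cells (top 100 uM, half-log steps, 0.5% DMSO). Gain or loss fitted against vehicle.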

BCL2L11 (gene 10018) = assay: LTEA_HepaRG_BCL2L11: Life Technologies and Expression Analysis (LTEA) Assay for Bcl-2 (BCL2L11) gene using HepaRG (AID 2283473); conditions: mRNA level, 48 h; actives raise or lower the signal
Summary of the method: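 Human hepatic HepaRG cultures are treated 48 h with test chemicals (maximum 100 uM, 0.5% DMSO vehicle). Expression of BCL2L11 is measured by qRT-PCR against ACTB, GAPDH and POLR2A, with activity in either direction scored relative to vehicle.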

[15] = read-out: Apolipoprotein A-V (APOA5) gene, APOA5 (gene 116519); assay: LTEA_HepaRG_APOA5: Life Technologies and Expression Analysis (LTEA) Assay for Apolipoprotein A-V (APOA5) gene using HepaRG (AID 2283474); conditions: mRNA level, 48 h; actives raise or lower the signal
Summary of the method: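 Concentration-response of APOA5 expression in HepaRG: eight half-log doses to 100 uM, 48 h, qRT-PCR normalized to ACTB/GAPDH/POLR2A, bidirectional fitting with 0.5% DMSO as baseline.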

[16] = read-out: Apoptosis regulator Bcl-2 (Homo sapiens) (UniProt P10415); assay: LTEA_HepaRG_BCL2: Life Technologies and Expression Analysis (LTEA) Assay for Bcl-2 gene using HepaRG (AID 2283475); conditions: mRNA level, 48 h; actives raise or lower the signal
Summary of the method: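 qRT-PCR of BCL2 transcript, normalized to three housekeeping genes (ACTB, GAPDH, POLR2A), after 48 h chemical exposure of HepaRG cells; concentrations top 100 uM with half-log dilutions, 0.5% DMSO vehicle, duplicates; changes up or down fitted relative to vehicle.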

[17] = read-out: Bcl-2 (BID) gene, BID (gene 637); assay: LTEA_HepaRG_BID: Life Technologies and Expression Analysis (LTEA) Assay for Bcl-2 (BID) gene using HepaRG (AID 2283476); conditions: mRNA level, 48 h; actives raise or lower the signal
Summary of the method: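 Duplicate 48 h treatments of HepaRG cells in serum-free induction medium spanned 100 uM downward in half-log steps, 0.5% DMSO. Transcript change quantified by qRT-PCR against three housekeeping genes, fitted up or down versus DMSO.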

[18] = CEETOX_H295R_TESTO: CeeTox H295R High-throughput Steroidogenesis Assay for Testosterone (TESTO) (AID 2283457); conditions: actives raise or lower the signal;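 on AC50: cells exposed to chemicals for 48 h before medium collection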
Summary of the method: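 Steroidogenesis in H295R cells following OECD 456 with minor changes; 48 h exposure. Medium testosterone by HPLC-MS/MS, DMSO as baseline, with MTT viability run in parallel.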

[19] = read-out: ABC Transporter (ABCC2), ABCC2 (gene 1244); assay: LTEA_HepaRG_ABCC2: Life Technologies and Expression Analysis (LTEA) Assay for ABC Transporter (ABCC2) using HepaRG (AID 2283464); conditions: mRNA level, 48 h; actives raise or lower the signal
Summary of the method: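 After plating and 48 h culture, HepaRG medium is replaced with serum-free induction medium and chemicals are added (8 concentrations, max 100 uM, 0.5% DMSO) for 48 h. Total RNA then undergoes qRT-PCR for ABCC2 with housekeeping normalization.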

Measured: AC50

Apoptosis regulator Bcl-2 (Homo sapiens), sequence (P10415 whole entry, looked up): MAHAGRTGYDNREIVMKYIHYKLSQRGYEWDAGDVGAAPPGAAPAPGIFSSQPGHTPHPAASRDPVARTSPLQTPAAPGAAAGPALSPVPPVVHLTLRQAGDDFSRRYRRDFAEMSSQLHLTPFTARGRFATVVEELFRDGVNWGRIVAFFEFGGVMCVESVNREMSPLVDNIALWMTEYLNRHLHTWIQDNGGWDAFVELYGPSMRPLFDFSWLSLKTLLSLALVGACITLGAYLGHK
Broad substrate specificity ATP-binding cassette transporter ABCG2 (Homo sapiens), sequence (Q9UNQ0 whole entry, looked up): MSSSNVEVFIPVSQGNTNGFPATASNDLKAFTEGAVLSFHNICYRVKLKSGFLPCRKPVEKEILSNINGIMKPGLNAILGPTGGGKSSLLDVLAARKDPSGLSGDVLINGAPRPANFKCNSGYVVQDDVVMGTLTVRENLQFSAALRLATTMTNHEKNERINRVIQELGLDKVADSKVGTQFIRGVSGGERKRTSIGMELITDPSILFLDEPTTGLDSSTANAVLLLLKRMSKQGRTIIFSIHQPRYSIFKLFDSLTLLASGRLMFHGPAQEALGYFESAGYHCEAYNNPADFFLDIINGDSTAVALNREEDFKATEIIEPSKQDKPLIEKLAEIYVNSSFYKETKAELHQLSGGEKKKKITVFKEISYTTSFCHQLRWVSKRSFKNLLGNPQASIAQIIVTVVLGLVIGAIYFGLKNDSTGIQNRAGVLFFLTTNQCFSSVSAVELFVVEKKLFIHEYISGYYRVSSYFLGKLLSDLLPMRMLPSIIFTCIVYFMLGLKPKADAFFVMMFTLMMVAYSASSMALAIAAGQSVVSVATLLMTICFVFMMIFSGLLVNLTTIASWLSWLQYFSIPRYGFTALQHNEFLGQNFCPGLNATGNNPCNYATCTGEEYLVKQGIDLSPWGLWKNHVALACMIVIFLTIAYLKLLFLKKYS

CCOC(=O)C(C)Oc1ccc(Oc2cnc3cc(Cl)ccc3n2)cc1 (centres undefined)
active: [6] 1.93 µM
not listed: [18] | [19]
inactive: all other assays above

CCCCC(CC)CN1C(=O)C2C3C=CC(C3)C2C1=O (centres undefined)
active: [3] 12.5 µM | [5] 50 µM | [6] 89 µM | [7] 13.2 µM | [8] 73 µM | [10] 65.4 µM | [14] 50 µM | [15] 79.3 µM
not listed: [9] | [18] | [19]
inactive: all other assays above

CN(C)C(=O)Nc1ccc(Cl)c(Cl)c1
active: [18] 28.1 µM | [2] 22.2 µM | [4] 66.5 µM | [6] 50 µM | [7] 36.4 µM | [14] 50 µM
not listed: [1] | [9]
inactive: all other assays above

CCCCOCCOCCOCc1cc2c(cc1CCC)OCO2
active: [3] 4.01 µM | [7] 8.84 µM | [14] 33.3 µM
not listed: [1] | [9] | [19]
inactive: all other assays above

Cc1nn(C)c(Oc2ccccc2)c1C=NOCc1ccc(C(=O)OC(C)(C)C)cc1
inactive: [2] | [4] | [19] | [11] | [13] | [17]
active: [1] 4.15 µM | [3] 9.19 µM | [5] 1.24 µM | [6] 3.08 µM | [7] 3.96 µM | [8] 1.11 µM | [10] 0.903 µM | [12] 22.2 µM | [14] 4 µM | BCL2L11 (gene 10018) 2.53 µM | [15] 29.9 µM | [16] 7.02 µM

S=C(S)NCCNC(=S)S.[Mn+2].[S-]C([S-])=NCCN=C([S-])[S-].[Zn+2]
inactive: [2] | [10] | [11] | [12] | BCL2L11 (gene 10018) | [17]
active: [2] 1.62 µM and 1.21 µM | [3] 881 nM and 993 nM and 732 nM | [4] 3.12 µM and 2.14 µM and 4.41 µM | [5] 717 nM and 898 nM and 1.03 µM | [6] 695 nM and 718 nM and 693 nM | [7] 200 nM and 267 nM and 401 nM | [8] 200 nM and 397 nM and 391 nM | [9] 799 nM and 1.07 µM and 953 nM | [10] 25 µM | [12] 2.35 µM and 1.62 µM | [13] 255 nM and 1.08 µM and 270 nM | [14] 1.28 µM and 1.55 µM | BCL2L11 (gene 10018) 3.84 µM | [15] 1.22 µM and 1.49 µM and 1.99 µM | [16] 163 nM and 351 nM and 509 nM
